The target in experiment [1] is T1, AMP-activated protein kinase (AMPK) alpha-1/beta-1/gamma-1 (Homo sapiens) (UniProt P54619+Q9Y478+Q13131). Particulars: at 1 µM.
The target of experiment [2] is T1, AMP-activated protein kinase (AMPK) alpha-1/beta-1/gamma-1 (Homo sapiens). Particulars: at 10 µM.
The target in experiment [3] is T2, AMP-activated protein kinase, AMPK (Homo sapiens) (UniProt P54646+O43741+P54619+Q9UGJ0+Q9Y478+Q13131+Q9UGI9). Particulars: at 1 µM.
The target in experiment [4] is T2, AMP-activated protein kinase, AMPK (Homo sapiens). Particulars: at 10 µM.
Experiment [5] has as its target T3, NUAK family SNF1-like kinase 1 (Homo sapiens) (UniProt O60285).
T3 sequence (whole entry): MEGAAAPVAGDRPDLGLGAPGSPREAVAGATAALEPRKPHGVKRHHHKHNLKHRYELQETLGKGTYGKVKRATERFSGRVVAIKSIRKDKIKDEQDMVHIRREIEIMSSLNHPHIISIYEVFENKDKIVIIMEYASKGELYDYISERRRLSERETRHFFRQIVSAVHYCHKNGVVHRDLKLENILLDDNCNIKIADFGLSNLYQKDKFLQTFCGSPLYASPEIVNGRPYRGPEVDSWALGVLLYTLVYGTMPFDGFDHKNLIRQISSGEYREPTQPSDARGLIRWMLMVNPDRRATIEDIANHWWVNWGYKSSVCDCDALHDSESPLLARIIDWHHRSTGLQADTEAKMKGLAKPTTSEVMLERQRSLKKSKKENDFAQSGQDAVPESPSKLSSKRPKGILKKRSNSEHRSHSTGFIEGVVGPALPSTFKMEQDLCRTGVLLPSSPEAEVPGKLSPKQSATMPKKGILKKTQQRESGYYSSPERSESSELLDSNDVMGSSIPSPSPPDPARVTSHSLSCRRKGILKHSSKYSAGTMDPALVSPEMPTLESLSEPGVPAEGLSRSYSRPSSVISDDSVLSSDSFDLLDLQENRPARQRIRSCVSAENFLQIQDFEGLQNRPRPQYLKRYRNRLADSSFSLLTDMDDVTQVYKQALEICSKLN
The settings on record: at 1 µM.

Experiment [6] concerns the target T3, NUAK family SNF1-like kinase 1 (Homo sapiens). The settings on record: at 10 µM.
The target of experiment [7] is T4, Mitogen-activated protein kinase kinase kinase 5 (Homo sapiens) (UniProt Q99683).
T4 sequence (whole entry): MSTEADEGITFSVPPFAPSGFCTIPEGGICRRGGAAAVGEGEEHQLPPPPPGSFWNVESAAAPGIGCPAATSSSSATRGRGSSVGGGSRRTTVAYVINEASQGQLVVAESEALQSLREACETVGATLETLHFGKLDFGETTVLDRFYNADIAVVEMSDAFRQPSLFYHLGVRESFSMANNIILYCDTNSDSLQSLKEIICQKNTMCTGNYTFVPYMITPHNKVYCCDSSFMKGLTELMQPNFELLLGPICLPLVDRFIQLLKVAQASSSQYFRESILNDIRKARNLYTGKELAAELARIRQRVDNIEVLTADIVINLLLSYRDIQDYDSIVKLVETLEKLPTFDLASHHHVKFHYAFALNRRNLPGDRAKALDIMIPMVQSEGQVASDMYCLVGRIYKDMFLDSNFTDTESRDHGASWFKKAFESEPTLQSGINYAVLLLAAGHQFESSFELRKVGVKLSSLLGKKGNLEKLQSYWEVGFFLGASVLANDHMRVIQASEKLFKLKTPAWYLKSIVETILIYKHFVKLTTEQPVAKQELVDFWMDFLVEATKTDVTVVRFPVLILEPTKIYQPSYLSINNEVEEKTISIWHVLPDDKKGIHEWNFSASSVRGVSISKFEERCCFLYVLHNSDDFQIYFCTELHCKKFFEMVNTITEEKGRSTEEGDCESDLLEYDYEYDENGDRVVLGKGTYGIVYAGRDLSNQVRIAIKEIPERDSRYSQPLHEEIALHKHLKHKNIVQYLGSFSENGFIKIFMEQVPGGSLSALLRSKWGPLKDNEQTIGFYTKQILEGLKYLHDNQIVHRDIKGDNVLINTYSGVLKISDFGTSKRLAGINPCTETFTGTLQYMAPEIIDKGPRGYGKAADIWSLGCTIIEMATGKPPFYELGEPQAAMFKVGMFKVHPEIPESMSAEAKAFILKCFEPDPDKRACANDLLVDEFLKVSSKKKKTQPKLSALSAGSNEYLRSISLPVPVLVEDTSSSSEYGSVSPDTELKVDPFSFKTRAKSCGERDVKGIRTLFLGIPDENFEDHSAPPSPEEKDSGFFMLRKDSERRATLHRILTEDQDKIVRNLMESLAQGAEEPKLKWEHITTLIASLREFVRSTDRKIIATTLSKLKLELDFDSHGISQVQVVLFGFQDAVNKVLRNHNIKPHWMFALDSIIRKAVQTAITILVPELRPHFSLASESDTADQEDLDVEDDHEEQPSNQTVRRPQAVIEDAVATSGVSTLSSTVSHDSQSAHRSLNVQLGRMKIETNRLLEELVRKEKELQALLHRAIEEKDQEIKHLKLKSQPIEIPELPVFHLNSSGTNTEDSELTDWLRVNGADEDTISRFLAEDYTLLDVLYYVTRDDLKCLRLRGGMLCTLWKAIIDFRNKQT
The settings on record: at 1 µM.

Experiment [8] concerns the target T5, 3-phosphoinositide-dependent protein kinase 1 (Homo sapiens) (UniProt O15530).
T5 sequence (whole entry): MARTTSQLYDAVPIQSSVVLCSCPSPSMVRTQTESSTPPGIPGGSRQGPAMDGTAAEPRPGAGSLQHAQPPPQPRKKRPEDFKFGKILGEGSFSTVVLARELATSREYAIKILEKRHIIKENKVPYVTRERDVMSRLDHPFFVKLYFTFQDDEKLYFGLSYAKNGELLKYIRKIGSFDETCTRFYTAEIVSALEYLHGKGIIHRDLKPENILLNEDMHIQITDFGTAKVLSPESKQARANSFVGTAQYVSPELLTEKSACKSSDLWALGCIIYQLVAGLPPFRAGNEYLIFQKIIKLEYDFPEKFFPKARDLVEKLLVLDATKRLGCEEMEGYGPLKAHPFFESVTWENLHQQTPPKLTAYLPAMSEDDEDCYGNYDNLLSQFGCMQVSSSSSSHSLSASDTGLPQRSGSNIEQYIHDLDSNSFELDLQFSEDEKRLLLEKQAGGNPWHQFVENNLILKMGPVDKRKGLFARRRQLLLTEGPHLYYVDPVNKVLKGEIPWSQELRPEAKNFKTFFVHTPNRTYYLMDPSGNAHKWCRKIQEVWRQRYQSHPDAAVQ
The settings on record: at 10 µM.

Experiment [9] deals with RAC-alpha serine/threonine-protein kinase (Homo sapiens) (UniProt P31749). Particulars: at 1 µM.
Experiment [10] shares this target. Particulars: at 10 µM.

This passage reports residual activity results from ChEMBL document CHEMBL2218924, “A broad activity screen in support of a chemogenomic map for kinase signalling research and drug discovery” (Biochem J, 2013).

Sequence of RAC-alpha serine/threonine-protein kinase (Homo sapiens) (P31749 whole entry): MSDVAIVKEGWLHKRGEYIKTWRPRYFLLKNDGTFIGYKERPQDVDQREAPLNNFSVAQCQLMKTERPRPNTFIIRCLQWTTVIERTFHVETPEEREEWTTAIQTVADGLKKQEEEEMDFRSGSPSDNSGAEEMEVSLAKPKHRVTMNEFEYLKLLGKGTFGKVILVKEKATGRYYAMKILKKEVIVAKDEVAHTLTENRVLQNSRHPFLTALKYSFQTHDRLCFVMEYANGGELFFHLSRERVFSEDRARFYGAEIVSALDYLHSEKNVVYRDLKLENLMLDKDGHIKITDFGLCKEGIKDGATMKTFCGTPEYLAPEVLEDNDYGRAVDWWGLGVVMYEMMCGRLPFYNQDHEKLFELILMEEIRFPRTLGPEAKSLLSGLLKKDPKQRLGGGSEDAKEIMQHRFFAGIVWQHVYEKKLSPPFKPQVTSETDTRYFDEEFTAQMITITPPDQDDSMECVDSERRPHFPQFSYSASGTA
T1 sequence (P54619 whole entry): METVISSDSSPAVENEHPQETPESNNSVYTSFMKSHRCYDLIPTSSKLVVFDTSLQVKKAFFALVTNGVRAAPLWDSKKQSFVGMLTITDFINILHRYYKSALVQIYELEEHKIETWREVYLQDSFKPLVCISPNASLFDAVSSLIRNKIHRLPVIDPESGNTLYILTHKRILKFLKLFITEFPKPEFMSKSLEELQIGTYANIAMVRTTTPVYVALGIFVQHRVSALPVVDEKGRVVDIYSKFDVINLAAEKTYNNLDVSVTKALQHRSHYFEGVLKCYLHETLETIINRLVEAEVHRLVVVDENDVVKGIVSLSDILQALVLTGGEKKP
T1 sequence (Q13131 whole entry partner): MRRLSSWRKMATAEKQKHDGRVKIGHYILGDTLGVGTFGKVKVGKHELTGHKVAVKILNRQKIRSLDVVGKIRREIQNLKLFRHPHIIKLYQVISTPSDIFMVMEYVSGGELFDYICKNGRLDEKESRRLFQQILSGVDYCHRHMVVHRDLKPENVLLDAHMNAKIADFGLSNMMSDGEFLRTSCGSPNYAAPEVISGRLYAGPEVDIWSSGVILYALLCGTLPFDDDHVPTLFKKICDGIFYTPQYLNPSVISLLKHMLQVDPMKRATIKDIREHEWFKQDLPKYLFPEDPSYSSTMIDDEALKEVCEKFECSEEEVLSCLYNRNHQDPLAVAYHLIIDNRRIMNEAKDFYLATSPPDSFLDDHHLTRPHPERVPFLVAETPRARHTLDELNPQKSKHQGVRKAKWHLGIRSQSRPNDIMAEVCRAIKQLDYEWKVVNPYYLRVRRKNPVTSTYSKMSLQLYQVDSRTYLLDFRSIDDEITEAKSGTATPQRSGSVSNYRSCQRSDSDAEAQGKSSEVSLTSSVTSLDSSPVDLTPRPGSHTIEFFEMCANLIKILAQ
T1 sequence (Q9Y478 2-270 partner limits assumed): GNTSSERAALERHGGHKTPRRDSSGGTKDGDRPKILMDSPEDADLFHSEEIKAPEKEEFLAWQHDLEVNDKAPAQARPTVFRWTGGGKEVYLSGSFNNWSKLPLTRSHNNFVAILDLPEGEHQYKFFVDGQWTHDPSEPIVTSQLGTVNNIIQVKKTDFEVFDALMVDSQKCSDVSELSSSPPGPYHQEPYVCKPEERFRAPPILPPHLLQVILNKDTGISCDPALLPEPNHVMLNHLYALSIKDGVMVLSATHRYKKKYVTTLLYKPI

As for `CC(C)[C@H](CO)Nc1nc(Nc2cccc(Cl)c2)c2ncn(C(C)C)c2n1`, the residual activity in [1] was 92%; in experiment [2], 42%; in [3] it was 95%; in experiment [4] it was 48%; in experiment [5] it was 84%; in [6] it was 33%. Further, the residual activity in [7] came out at 102%; in experiment [8], 97%.

Regarding `CCCC(=O)Oc1ccc2[nH]c(C(=O)c3cc4ccccc4[nH]3)cc2c1`, in experiment [9], the residual activity was determined as 97%.

Turning to `COc1ccc2c(c1)c(C1=C(c3c[nH]c4ccccc34)C(=O)NC1=O)cn2CCCN(C)C`, the residual activity in experiment [9] is 110%; in [10], 120%.

As to `O=c1c2ccccc2[nH]c(=S)n1CCN1CCC(=C(c2ccc(F)cc2)c2ccc(F)cc2)CC1`, the residual activity in experiment [9] is 112%; in experiment [10], 107%.

For `N#C/C(=C\c1ccc(O)c(O)c1)C(=O)NCc1ccccc1`, the figures for the residual activity in experiment [9] and in experiment [10] were 103% and 120%, respectively.

Consider `CO[C@H]1[C@@H](OC)C[C@H](C)[C@@H](OC)C2=CC(=O)C=C(NC(=O)/C(C)=C/C=C/[C@H](OC)[C@@H](OC(N)=O)/C(C)=C/[C@@H]1C)C2=O`, for which the residual activity worked out at 112% in [9] and 114% in experiment [10].

Take `O=C1NC(=O)C(c2cn(CCCn3ccnc3)c3ccccc23)=C1Nc1ccccc1`: the residual activity stood at 104% in experiment [9] and 102% in experiment [10].

With `CNc1cc2c(Nc3cccc(Br)c3)ncnc2cn1`, the residual activity in experiment [9] and in experiment [10] was 98% in each case.

On to `COc1cc2ncnc(N3CCN(C(=O)Nc4ccc(Oc5ccccc5)cc4)CC3)c2cc1OC`, for which the figures for the residual activity in experiment [9] and in experiment [10] were 106% and 107%, respectively.

For `Cn1cc(/C=C2\C(=O)Nc3ccc(S(N)(=O)=O)cc32)c2ccccc21`, the residual activity in experiment [9] worked out at 96%; in experiment [10] it was 101%.

In the case of `Cc1cccc(-c2[nH]c(C(C)(C)C)nc2-c2ccc3c(c2)OCO3)n1`, the residual activity was determined as 100% in [9] and 107% in experiment [10].

With `CC[n+]1c(/C=C/N(C)c2ccccc2)n(-c2ccccc2)c2ccc(-c3nc4ccccc4s3)cc21`, the residual activity in [9] stood at 99%; in experiment [10], 107%.

As for `CO[C@H]1C[C@@H]2CC[C@@H](C)[C@@](O)(O2)C(=O)C(=O)N2CCCC[C@H]2C(=O)O[C@H]([C@H](C)C[C@@H]2CC[C@@H](O)[C@H](OC)C2)CC(=O)[C@H](C)/C=C(\C)[C@@H](O)[C@@H](OC)C(=O)[C@H](C)C[C@H](C)/C=C/C=C/C=C/1C`, the values for the residual activity in experiment [9] and in experiment [10] were 105% and 98%, respectively.

For the compound `Nc1n[nH]c2nnc(-c3c(-c4ccccc4)nn4ccccc34)cc12`, the residual activity in experiment [9] came to 111%; in experiment [10], 99%.

For the compound `Oc1n[nH]c2nnc(-c3c(-c4ccccc4)nn4ccccc34)cc12`, the results for the residual activity in experiment [9] and in experiment [10] were 105% and 111%, respectively.

With `Cc1nc2cc3nc(-c4cccs4)cnc3cc2n1C`, the residual activity was found to be 100% in experiment [9] and 105% in [10].

With `CC(=O)c1ccc(N2CCOCC2)cc1O`, the residual activity in experiment [9] was 101%; in [10], 111%.

Consider `Cc1ccc(S(=O)(=O)/C=C/C#N)cc1`, for which the residual activity in experiment [9] was found to be 107%; in experiment [10], 112%.

For the compound `CCN(CC)CCCCN1c2ccccc2Oc2ccc(Cl)cc21`, the residual activity in experiment [9] and in experiment [10] was 104% each time.

In the case of `COc1ccc(C(=O)Nc2sc3c(c2C(N)=O)CCCC3)cc1OC`, the values for the residual activity in [9] and in experiment [10] were 103% and 109%, respectively.

As for `Cn1nc2c3c(cccc31)C(=O)c1ccccc1-2`, the results for the residual activity in [9] and in experiment [10] were 111% and 108%, respectively.

As for `O=Nc1c(-c2c(O)[nH]c3ccccc23)[nH]c2ccccc12`, the residual activity in experiment [9] came to 107%; in experiment [10] it was 98%.

Consider `Nc1ncnc2c1cnn2-c1ccccc1`, for which the residual activity in experiment [9] and in [10] was 96% in each case.

On to `CCC(=O)Nc1ccc2ncnc(Nc3cccc(Br)c3)c2c1`, for which the residual activity was found to be 99% in [9] and 106% in [10].

As to `CC(C)n1cnc2c(NCc3ccccc3)nc(NCCCO)nc21`, the residual activity came out at 107% in [9] and 110% in [10].
